Holding throughout (design): scale not given: direction of the effect not stated beside the values
The target of experiment [1] is Protein translocase subunit SecA (Escherichia coli (strain K12)) (UniProt P10408). Put plainly: Assay to Identify E. coli SecA ATPase Inhibitors. Type of experiment: functional. As to conditions: 30 µM.
Experiment [2] concerns the target T1, Ubiquitin-activating enzyme e1, putative (Leishmania donovani (strain BPK282A1)) (UniProt E9BSI1).
T1 sequence (whole entry): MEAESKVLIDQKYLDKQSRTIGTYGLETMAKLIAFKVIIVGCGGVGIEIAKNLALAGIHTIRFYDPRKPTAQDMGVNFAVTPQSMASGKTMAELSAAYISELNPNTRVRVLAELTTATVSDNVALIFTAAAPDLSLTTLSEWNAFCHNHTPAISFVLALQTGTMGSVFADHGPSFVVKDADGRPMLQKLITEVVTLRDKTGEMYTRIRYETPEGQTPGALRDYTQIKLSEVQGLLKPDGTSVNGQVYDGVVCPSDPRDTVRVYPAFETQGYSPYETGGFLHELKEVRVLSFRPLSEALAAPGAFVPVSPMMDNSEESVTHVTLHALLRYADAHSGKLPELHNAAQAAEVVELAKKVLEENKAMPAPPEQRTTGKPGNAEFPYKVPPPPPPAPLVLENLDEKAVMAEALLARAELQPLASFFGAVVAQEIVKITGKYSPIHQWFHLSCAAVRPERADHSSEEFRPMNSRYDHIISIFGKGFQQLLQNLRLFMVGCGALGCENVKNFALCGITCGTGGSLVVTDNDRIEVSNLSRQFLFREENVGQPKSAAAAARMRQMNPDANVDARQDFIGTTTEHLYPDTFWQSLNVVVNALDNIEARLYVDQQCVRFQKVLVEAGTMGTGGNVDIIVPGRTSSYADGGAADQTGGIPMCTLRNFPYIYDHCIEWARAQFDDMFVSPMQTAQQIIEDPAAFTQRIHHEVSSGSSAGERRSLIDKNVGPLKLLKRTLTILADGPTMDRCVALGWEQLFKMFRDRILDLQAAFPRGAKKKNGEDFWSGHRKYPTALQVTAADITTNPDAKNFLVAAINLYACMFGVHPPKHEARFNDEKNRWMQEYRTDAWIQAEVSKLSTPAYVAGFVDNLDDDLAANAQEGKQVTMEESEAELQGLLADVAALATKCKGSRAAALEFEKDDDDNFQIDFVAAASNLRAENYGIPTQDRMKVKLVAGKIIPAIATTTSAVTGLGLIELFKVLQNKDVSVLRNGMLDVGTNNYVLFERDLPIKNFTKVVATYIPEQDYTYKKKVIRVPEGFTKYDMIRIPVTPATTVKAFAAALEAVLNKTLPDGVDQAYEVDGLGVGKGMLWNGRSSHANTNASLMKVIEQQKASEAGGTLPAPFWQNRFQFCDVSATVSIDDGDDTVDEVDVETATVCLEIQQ
Put plainly: Leishmania donovani Ubiquitin Activating Enzyme (LdE1). It counts as functional. As to conditions: 30 µM.

For experiment [3], the target named is T2, Aspartate--tRNA(Asp/Asn) ligase (Mycobacterium tuberculosis (strain ATCC 25618 / H37Rv)) (UniProt P9WFW3). Further: in the data most compounds retested in dose-response had high values.
T2 sequence (whole entry): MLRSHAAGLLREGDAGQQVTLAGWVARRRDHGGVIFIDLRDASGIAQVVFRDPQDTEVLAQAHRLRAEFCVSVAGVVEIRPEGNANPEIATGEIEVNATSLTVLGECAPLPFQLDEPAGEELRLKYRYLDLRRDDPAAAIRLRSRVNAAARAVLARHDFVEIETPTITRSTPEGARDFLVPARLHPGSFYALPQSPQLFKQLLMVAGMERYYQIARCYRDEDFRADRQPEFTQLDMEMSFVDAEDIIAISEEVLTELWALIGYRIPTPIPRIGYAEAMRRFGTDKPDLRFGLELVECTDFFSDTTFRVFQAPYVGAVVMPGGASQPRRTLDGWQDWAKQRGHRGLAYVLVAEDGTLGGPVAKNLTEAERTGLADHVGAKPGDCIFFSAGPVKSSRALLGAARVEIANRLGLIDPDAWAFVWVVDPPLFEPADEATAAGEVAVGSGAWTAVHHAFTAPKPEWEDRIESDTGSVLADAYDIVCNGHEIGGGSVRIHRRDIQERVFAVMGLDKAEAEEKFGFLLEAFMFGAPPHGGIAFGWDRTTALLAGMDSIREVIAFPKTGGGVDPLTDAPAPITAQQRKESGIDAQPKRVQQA
Nature of the experiment: Assay for Asp RNA synthetase-1 from Mycobacterium tuberculosis. It counts as functional. The following applies: 30 µM.

Experiment [4] has as its target AMP-activated protein kinase, AMPK (Homo sapiens) (UniProt P54646+O43741+P54619+Q9UGJ0+Q9Y478+Q13131+Q9UGI9). Put plainly: AMP-dependent Kinase enzyme assay. An in vitro enzyme assay that detects ADP turnover that is directly proportional to AMPK activity. This uses naive AMPK that is activated during the assay with MK-8722. Type of experiment: functional. The following applies: 30 µM.

Experiment [5] deals with Sialic acid-binding Ig-like lectin 9 (Homo sapiens) (UniProt Q9Y336). Put plainly: Hs-Siglec9 ALPHAscreen SOP 20170721. The following applies: 10 µM.
Chain of Sialic acid-binding Ig-like lectin 9 (Homo sapiens) (Q9Y336 whole entry): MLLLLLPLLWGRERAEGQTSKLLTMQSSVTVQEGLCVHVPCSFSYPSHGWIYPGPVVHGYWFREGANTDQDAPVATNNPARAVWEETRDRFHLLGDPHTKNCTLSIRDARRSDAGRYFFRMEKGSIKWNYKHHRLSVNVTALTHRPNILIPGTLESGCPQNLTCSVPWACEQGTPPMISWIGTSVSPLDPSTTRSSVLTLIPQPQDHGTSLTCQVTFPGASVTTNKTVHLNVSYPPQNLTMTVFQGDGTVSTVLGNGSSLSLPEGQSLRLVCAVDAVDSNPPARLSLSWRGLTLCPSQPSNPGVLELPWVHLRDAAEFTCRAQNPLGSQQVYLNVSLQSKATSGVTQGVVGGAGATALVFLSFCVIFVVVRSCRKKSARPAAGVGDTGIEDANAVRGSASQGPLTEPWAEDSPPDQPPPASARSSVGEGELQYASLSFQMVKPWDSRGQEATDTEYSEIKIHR
In a further experiment the test system is Trypanosoma cruzi. Put plainly: Trypanosoma cruzi phosphomannomutase and mannose-1-phosphate guanylyltransferase assay. Type of experiment: functional. As to conditions: 10 µM.
The target in experiment [6] is T3, Arginase-2, mitochondrial (Homo sapiens) (UniProt P78540).
T3 sequence (whole entry): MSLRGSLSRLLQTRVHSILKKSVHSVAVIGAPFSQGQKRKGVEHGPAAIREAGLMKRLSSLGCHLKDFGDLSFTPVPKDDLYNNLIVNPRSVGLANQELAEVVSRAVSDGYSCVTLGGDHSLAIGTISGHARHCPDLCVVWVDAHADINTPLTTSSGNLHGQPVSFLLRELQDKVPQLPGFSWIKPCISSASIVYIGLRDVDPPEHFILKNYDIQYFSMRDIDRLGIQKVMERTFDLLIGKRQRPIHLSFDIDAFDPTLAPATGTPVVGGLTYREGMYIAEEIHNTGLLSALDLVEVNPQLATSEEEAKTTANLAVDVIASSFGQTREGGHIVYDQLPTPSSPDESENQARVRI
Nature of the experiment: in vitro enzyme assay to detect the production of urea directly proportional to the activity of Arginase II. Further: in the data most compounds retested in dose-response had high values. It counts as functional. The following applies: 33.3 µM.

For experiment [7], the target named is T4, Proteasome subunit beta (Trypanosoma cruzi) (UniProt O96673).
T4 sequence (whole entry): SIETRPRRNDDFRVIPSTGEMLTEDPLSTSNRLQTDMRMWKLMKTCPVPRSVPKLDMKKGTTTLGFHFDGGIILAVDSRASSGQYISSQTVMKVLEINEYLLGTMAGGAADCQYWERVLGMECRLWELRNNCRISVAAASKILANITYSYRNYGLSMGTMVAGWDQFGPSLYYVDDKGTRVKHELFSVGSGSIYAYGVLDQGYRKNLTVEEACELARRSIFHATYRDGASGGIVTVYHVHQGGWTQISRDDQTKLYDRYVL
Put plainly: Trypanosoma cruzi proteasome chymotrypsin-like activity (TcProtChymo) assay. Further: in the data most compounds retested in dose-response had high values. Type of experiment: functional. The following applies: 9.37 µM.

The species named for another experiment is Homo sapiens. Put plainly: To identify inhibition of the IFN signalling (Jak-Stat) pathway via expression of an eGFP reporter gene under the control of an IFN-stimulated response element (ISRE) containing MxA promoter. It counts as functional. As to conditions: 30 µM. (In a reporter assay the amount or activity of a reporter protein is the signal.)
The target in experiment [8] is Shiga toxin 2 (Escherichia coli O157:H7) (UniProt P09385+P09386). Put plainly: E. coli 0.157:H7 Shiga Toxin SOP - stx2 screening assay. It counts as functional. The following applies: 30 µM.
Experiment [9] deals with T5, Tyrosyl-tRNA synthetase, putative (Trypanosoma cruzi (strain CL Brener)) (UniProt Q4DSP6).
T5 sequence (whole entry): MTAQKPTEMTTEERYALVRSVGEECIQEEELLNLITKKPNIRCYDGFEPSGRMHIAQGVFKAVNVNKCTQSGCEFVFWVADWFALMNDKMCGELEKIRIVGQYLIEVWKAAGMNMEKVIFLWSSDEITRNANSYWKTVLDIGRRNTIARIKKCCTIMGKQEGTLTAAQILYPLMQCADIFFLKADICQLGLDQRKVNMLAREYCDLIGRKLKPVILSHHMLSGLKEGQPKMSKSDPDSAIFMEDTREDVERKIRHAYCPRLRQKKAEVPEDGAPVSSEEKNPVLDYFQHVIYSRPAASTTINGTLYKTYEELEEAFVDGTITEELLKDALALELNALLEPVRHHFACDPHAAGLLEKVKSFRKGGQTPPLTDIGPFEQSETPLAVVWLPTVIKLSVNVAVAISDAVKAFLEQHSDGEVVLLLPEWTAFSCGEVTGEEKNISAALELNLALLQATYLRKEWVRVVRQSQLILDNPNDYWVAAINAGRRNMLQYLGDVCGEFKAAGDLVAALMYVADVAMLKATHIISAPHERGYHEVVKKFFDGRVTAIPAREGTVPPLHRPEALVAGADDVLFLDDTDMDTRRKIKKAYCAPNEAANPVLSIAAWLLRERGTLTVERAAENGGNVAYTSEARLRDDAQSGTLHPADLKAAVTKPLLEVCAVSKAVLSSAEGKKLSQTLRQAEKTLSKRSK
Nature of the experiment: Trypanosoma cruzi tyrosyl tRNA synthetase (TcYRS) _High Tyrosine SOP. Further: in the data most compounds retested in dose-response had high values. It counts as functional. As to conditions: 30 µM.

Experiment [10] addresses T5, Tyrosyl-tRNA synthetase, putative (Trypanosoma cruzi (strain CL Brener)). Put plainly: Trypanosoma cruzi tyrosyl tRNA synthetase (TcYRS) SOP. Type of experiment: functional. As to conditions: 30 µM.
For experiment [11], the target named is Chromo domain-containing protein 1 (Saccharomyces cerevisiae (strain ATCC 204508 / S288c) (Baker's yeast)) (UniProt P32657). Nature of the experiment: ScCHD-1 Enzyme Inhibition Assay. Further: in the data most compounds retested in dose-response had high values. Type of experiment: functional. As to conditions: 30 µM.
Chain of Chromo domain-containing protein 1 (Saccharomyces cerevisiae (strain ATCC 204508 / S288c) (Baker's yeast)) (P32657 whole entry, the tested form may be a part): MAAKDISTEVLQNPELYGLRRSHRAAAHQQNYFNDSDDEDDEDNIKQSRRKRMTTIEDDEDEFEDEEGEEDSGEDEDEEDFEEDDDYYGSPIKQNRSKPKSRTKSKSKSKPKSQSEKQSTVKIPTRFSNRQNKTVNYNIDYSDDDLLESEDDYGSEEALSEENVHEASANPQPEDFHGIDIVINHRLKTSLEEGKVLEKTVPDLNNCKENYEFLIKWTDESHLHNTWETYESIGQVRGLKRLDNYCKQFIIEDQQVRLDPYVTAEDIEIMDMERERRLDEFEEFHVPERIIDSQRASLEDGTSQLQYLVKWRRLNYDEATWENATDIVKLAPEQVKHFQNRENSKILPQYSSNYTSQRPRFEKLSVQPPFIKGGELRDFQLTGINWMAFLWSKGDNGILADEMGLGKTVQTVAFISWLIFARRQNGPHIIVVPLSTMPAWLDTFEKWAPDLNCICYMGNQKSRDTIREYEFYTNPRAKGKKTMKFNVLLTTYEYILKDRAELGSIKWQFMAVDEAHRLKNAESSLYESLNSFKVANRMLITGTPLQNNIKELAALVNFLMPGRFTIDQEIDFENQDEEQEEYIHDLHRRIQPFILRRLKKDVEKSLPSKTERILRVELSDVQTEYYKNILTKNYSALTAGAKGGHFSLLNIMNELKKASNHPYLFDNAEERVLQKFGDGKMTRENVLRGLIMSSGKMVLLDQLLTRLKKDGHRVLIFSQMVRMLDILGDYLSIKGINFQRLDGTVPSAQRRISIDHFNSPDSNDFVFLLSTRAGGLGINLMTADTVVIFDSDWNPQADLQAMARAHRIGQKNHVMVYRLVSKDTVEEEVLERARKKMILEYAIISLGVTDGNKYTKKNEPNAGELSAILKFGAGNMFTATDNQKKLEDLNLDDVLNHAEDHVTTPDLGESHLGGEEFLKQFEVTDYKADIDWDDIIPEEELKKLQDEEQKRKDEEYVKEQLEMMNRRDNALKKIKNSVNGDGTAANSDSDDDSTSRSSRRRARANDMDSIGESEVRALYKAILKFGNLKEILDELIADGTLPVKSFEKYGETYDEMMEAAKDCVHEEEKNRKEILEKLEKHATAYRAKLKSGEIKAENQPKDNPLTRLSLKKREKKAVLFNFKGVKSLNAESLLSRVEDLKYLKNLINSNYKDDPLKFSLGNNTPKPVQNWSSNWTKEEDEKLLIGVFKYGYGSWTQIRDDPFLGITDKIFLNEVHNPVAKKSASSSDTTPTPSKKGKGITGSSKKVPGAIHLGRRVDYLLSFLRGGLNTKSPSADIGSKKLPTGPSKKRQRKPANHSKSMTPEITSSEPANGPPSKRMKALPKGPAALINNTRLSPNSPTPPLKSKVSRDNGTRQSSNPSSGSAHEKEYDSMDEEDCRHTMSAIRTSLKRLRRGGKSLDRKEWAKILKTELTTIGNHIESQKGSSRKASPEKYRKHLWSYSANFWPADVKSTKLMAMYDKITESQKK

For some assays here: Measured potencies and affinities stand elsewhere.

Chain of Protein translocase subunit SecA (Escherichia coli (strain K12)) (P10408 whole entry): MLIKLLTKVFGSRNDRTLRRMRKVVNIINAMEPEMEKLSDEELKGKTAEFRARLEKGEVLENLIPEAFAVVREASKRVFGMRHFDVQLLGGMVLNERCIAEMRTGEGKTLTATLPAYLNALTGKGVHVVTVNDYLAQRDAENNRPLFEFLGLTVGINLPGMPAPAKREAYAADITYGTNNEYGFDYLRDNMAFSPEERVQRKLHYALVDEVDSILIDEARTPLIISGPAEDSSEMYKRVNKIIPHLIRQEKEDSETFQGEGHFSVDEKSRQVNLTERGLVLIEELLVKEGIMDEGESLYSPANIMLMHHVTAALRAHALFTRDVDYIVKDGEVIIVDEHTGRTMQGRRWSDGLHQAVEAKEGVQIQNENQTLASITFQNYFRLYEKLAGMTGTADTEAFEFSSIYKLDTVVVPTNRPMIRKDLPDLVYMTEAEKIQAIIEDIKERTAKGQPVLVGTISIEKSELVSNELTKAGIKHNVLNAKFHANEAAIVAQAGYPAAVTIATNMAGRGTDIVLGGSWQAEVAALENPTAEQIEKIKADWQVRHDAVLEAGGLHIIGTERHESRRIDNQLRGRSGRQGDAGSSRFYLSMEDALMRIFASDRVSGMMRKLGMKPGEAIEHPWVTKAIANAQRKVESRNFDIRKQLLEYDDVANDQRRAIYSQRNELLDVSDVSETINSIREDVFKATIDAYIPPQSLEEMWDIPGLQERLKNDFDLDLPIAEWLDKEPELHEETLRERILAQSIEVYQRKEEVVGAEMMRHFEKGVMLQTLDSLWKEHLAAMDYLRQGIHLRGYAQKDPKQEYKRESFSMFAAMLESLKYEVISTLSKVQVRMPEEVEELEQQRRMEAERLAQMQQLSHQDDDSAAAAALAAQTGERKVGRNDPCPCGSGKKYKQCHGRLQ

For the compound `c1ccc(OC[C@@H]2CCC[C@@]23CNCCO3)nc1`, the Percent Effect in [1] was -2.73%; in experiment [2] it was 5.41%; in experiment [3], 9.49%; in [4] it was 130%; in experiment [5] it was -8.96%; in the experiment on Trypanosoma cruzi it was -4.79%. Besides, the Percent Effect in [6] was -7.33%; in [7], 17.9%; in the experiment listed under Homo sapiens it was 24.8%; in [8], -5.1%; in experiment [9], 1.08%; in experiment [10], 2.56%. Besides, in experiment [11], the Percent Effect is -0.951%.

In the case of `Cc1noc(C)c1CN1CC[C@H]2C[C@@H](c3nccs3)O[C@@H]2C1`, the Percent Effect in experiment [1] is -4.73%; in experiment [2], 5.41%; in experiment [3], 3.41%; in [4], 3.53%; in experiment [5], 1.06%; with Trypanosoma cruzi, 0.88%. Also, the Percent Effect came out at 0.319% in [6]; 18.1% in experiment [7]; 4.79% in the experiment listed under Homo sapiens; 11.3% in experiment [8]; 1.08% in [9]; 7.69% in [10]. Moreover, the Percent Effect in [11] was -0.345%.

For the compound `Cn1cc(N2CCC3(CCN(Cc4cccnc4)C3)C2=O)cn1` (stereo not given), the Percent Effect in [1] is 1.77%; in experiment [2], 5.41%; in experiment [3] it was -4.84%; in [4], 7.18%; in experiment [5], -13.3%; in the experiment on Trypanosoma cruzi it was -4.79%. In addition, the Percent Effect in [6] was 1.59%; in experiment [7], 25.1%; in the experiment filed under Homo sapiens, 2.62%; in [8], -17%; in [9] it was 0%; in experiment [10], 10.3%. Moreover, in experiment [11], the Percent Effect is -1.3%.

For `CN(Cc1cccnc1)[C@@H]1CN(CC2CC2)[C@@H]2CCCO[C@H]12`, the Percent Effect in [1] was -1.86%; in experiment [2], 2.67%; in [3], 3.49%; in experiment [4] it was 2.59%; in experiment [5], 2.23%; in the experiment with Trypanosoma cruzi it was -4.05%. For the same compound, the Percent Effect was -57.2% in experiment [6]; 3.42% in experiment [7]; -1.28% in the experiment filed under Homo sapiens; -18% in experiment [8]; 2.08% in experiment [9]; 5% in [10]. The Percent Effect in experiment [11] is -8.32%.

On to `c1ccc(CN2CC[C@H]3CO[C@H](CNc4ncccn4)[C@H]3C2)nc1`, for which the Percent Effect is -2.49% in experiment [1]; 8% in experiment [2]; -3.84% in [3]; 2.38% in [4]; 4.32% in experiment [5]; -0.772% in the experiment on Trypanosoma cruzi. The Percent Effect in [6] is -54.3%; in experiment [7], 9.74%; in the experiment filed under Homo sapiens it was -5.93%; in experiment [8], 3.55%; in experiment [9], 2.08%; in experiment [10], 12.5%. Besides, in experiment [11], the Percent Effect is -8.55%.

The values above are taken from ChEMBL document CHEMBL3988442, “University of Dundee, Small-Polar-MMV Screening Library” (2021).
